Source: PubChem
Sampled rows, rich in hits. Any-hit rate of the full collection: about 6.9%.
S-ASM inh = inhibitors of human secretory acid sphingomyelinase | AID 504937 | P17405 | placental ASM, HMU-PC fluorogenic substrate, 60 min | 340,000 tested, 0.006% active | Potency, µM (highest dose often 57.5 µM), for inactives: top-dose activity change, negative = inhibition, most hits filed as inhibitors; note: potency is the fitted concentration of half-maximal effect
Target sequence (P17405 47-631 limits assumed): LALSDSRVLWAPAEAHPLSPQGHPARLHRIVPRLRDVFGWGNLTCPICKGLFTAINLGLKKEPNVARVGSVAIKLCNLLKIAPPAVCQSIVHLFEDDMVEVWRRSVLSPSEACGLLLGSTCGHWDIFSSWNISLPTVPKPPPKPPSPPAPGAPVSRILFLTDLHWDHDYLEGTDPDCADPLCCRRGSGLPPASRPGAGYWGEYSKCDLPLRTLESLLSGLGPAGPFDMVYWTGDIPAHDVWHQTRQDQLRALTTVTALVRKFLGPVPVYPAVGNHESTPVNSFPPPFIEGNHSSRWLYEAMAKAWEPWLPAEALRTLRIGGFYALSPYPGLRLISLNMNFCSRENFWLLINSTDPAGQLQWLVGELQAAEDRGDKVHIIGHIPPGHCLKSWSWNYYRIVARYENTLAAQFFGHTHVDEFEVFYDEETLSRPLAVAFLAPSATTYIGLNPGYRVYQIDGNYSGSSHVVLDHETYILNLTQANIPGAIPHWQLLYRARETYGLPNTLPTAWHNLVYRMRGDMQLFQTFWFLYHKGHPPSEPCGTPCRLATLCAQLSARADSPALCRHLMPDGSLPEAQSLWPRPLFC
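Human placenta-derived ASM preincubated with compound 10 min at room temperature, then reacted with 9 uM (final) fluorogenic HMU-PC substrate for 60 min at 37 C. Stop solution raises pH to 10; fluorescence read at Ex 386/Em 447 nm.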
MCF10A rereplic = inducers of DNA re-replication in MCF 10A breast cells; MCF 10A DNA re-replication, Hoechst nuclear intensity, 48 h; Potency, µM (highest dose often 46.1 µM), for the others: at the top dose activity, positive = re-replication, most hits filed as activators; 350,000 tested, 2.9% active; AID 624296; note: potency is the fitted concentration of half-maximal effect; % of control where 0% means no effect; nearly all actives have a fitted effect of over 50% in size
KB-3-1 tox = kills parental KB-3-1 adenocarcinoma cells; KB-3-1 viability, CellTiter-Glo ATP luminescence, 72 h; Potency, µM (series often up to 46.1 µM), usual class: cytotoxic; 400,000 tested, 1.4% active; note: potency is the fitted concentration of half-maximal effect; % is set by controls: 0 for no effect and ±100 for the full control effect; nearly all actives have a fitted effect of over 60% in size
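Cytotoxicity measured as CellTiter-Glo luminescence after 72 h at 37 C. Compound titrations were pinned onto drug-naive KB-3-1 parental adenocarcinoma cells grown in DMEM with 10% FBS, and normalized data fitted to concentration-response curves.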
Giardia kill = Giardia lamblia killing; Giardia lamblia trophozoite viability; activity change, % at 7.66 µM, hits read low; 340,000 tested, 0.15% active; in the data active = activity change below about -80%; inconclusive = between about -30% and that limit;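 note: parasites exposed to compound for two days anaerobically before the ATP read; % is set by controls: 0 for no effect and ±100 for the full control effect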
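Trophozoite viability was measured as ATP-dependent luminescence, read 15-30 min after reagent addition. Before that, parasites at 100 cells/well were exposed to compounds for 48 h, anaerobically, at 37 deg C.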
KB-V1 cytotox = kills drug-selected multidrug resistant KB-V1 cells | KB-V1 MDR cells viability, CellTiter-Glo, 72 h | Potency, µM (doses to about 46.1 µM), most hits filed as cytotoxic | 400,000 tested, 3.4% active; note: potency is the fitted concentration of half-maximal effect; % is set by controls: 0 for no effect and ±100 for the full control effect; nearly all actives have a fitted effect of over 60% in size
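KB-V1 cells (P-gp-expressing MDR subline of KB-3-1) in phenol-red-free DMEM with 10% FBS were exposed to library compounds over a concentration series for 72 h at 37 degrees C. Viability read by CellTiter-Glo luminescence; concentration-effect curves fitted after normalization.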
SW480 rereplic = induces DNA re-replication in SW480 colon adenocarcinoma cells. 340,000 tested, 1.8% active. Potency, µM (top dose mostly 46.1 µM), for inactives: at the top dose re-replication activation, usual class: activators. SW480 DNA re-replication, Hoechst DNA content imaging, 48 h; note: potency is the fitted concentration of half-maximal effect; % of control where 0% means no effect; nearly all actives have a fitted effect of over 55% in size
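SW480 cells exposed to compounds for 48 hr at 37 C, 5% CO2, then Hoechst-stained 40 min. Nuclear DNA content imaged by fluorescence scanning (405 nm excitation, 500-530 nm emission); re-replication scored as increased high-intensity nuclei.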
The depositor's hits bear a star; i = inactive; ? = inconclusive; · = no result shown; ! = repeats disagree; [ ] = dose if it differs, or a comment. Unless noted, calls come from the whole dose curve; as a rule, active = well fitted curve in the direction sought with a large enough effect; inconclusive = small, poorly fitted or top-dose-only effect, or another doubt; inactive = no such curve, though single readings can be large; an effect the other way counts as inactive or inconclusive.

SMILES | S-ASM inh | MCF10A rereplic | KB-3-1 tox | Giardia kill | KB-V1 cytotox | SW480 rereplic
N#Cc1cccc(NC(=O)c2sc3nc4c(cc3c2N)N2CCC4CC2)c1 | · | · | i | · | i | ·
CC(C)[C@H]1CC2C3CC=C4C[C@@H](O)CC[C@]4(C)C3CC[C@]2(C)[C@H]1O (stereo not given in full) | 2.7% | 18.4µM* | i | -5.4 | i | ?
CCOC(=O)[C@]12Cc3c(cc(OC)c(OC)c3OC)[C@H]1N(Cc1ccccc1)C(=O)c1ccccc12 | -4.8% | ? | i | -14.4 | ? | 0.2%
COc1ccc(CCNC(=O)c2c(N)n(CCN3CCOCC3)c3nc4ccccc4nc23)cc1 | i | ? | ? | -20.5 | ? | 16.4µM*
COCCNC(=O)c1c(N)n(Cc2ccco2)c2nc3ccccc3nc12 | i | -7.1% | i | -13.3 | i | -0.7%
CC(C)C[C@H]1C(=O)N2CCCC2[C@]2(O)O[C@](NC(=O)[C@@H]3C=C4c5cccc6[nH]c(Br)c(c56)C[C@H]4N(C)C3)(C(C)C)C(=O)N12 (stereo not given in full) | · | 14.4% | · | · | · | 9.5%
CCOc1ccc2nc(N(CCN(CC)CC)C(=O)c3ccc([N+](=O)[O-])cc3)sc2c1 | -0.3% | ? | i | -0.9 | i | ?
Cc1ccc(C(=O)CN2CCOCC2)cc1 | · | · | i | · | i | ·
[O]=[Cd] | · | -1.0% | · | · | · | -7.8%
CCCCn1c(N)c(C(=O)NCCN2CCOCC2)c2nc3ccccc3nc21 | i | 20.6µM* | i | -0.8 | i | 18.4µM*
c1ccc(-c2[nH]c(-c3ccccc3)[n+](CC3CO3)c2-c2ccccc2)cc1 (stereo not given) | -3.1% | 13µM* | ? | ? | ? | ·
C[C@]12CCC(=O)C=C1CC[C@@H]1[C@@H]2CC[C@@]2(C)[C@H]1CC[C@]2(C)O | -0.5% | ? | i | 10.0 | ? | -9.6%
COC(=O)[C@]12OC[C@]34C([C@@H](O)[C@@H]1O)[C@]1(C)CC(=O)C(O)=C(C)[C@@H]1C[C@H]3OC(=O)[C@H](O)[C@@H]24 (stereo not given in full) | 7.5% | 14.6µM* | ? | 0.5 | i | -63.9%
Cc1onc(-c2ccccc2Cl)c1C(=O)OCC(=O)c1ccc2c(c1)OCCO2 | -0.8% | ? | i | -9.3 | ? | -8.8%
Cn1ncnc2c(=O)n(C)c(=O)nc1-2 | 1.9% | 18.4µM* | 0.651µM* | -88.3* | 0.731µM* | 0.5%
CCOC(=O)[C@]12Cc3c(cc(OC)c(OC)c3OC)[C@H]1N(C(C)C)C(=O)c1cc(OC)ccc12 | · | · | 4.11µM* | · | 2.59µM* | ·
COc1ccc(C(=O)c2c(C)n(CCN3CCOCC3)c3ccccc23)cc1 | · | 12.8% | · | · | · | ?
CCCOc1ccc(C2SCC(=O)Nc3c2c(C)nn3-c2cccc(C)c2)cc1OC (stereo not given) | · | · | ? | · | i | ·
CC(C)(C)c1cc(C=C(C#N)C#N)cc(C(C)(C)C)c1O | -1.6% | ? | 1.3µM* | -5.5 | 1.03µM* | -44.7%
O=P(O)(O)/C=C(\Cl)c1ccccc1 | 22.4µM* | 2.4% | i | 19.3 | i | -10.3%
Cc1nnc(NC(=O)c2cccn(Cc3cccc([N+](=O)[O-])c3)c2=O)s1 | · | · | i | · | i | ·
CC(=O)OCC(=O)C1CCC2C3CC=C4CC(O)CCC4(C)C3CCC12C (stereo not given) | -3.9% | 4.1% | i | 2.4 | 14.6µM* | -2.7%
O=C(Cc1c[nH]c2ccccc12)NNCc1ccc(N(CCCl)CCCl)cc1 | -10.3% | 24.7% | ? | -17.4 | i | 16.4µM*
Nc1ccc2ccc3cccc[n+]3c2c1 | 22.2% | 1.2% | ? | ? | i | 2.91µM*
CCOC(=O)c1ccc(NC(=O)CSc2nc3c(cc2C#N)N2CCC3CC2)cc1 | · | · | i | · | ? | ·
SMILES | S-ASM inh | MCF10A rereplic | KB-3-1 tox | Giardia kill | KB-V1 cytotox | SW480 rereplic
Cn1c(O)c(C(=N)COc2ccccc2)c(=O)n(C)c1=O | 0.1% | -0.9% | i | 8.5 | i | -6.3%
[O]=[Sb]([OH])([OH])[c]1ccccc1 | · | · | ? | -3.3 | i | ·
CCCCn1c(NS(=O)(=O)c2ccccc2)c(C(=O)OCC)c2nc3ccccc3nc21 | i | 6.51µM* | i | 2.7 | ? | 16.4µM*
C#C[C@]1(O)CCC2C3C(=O)C=C4C(Cl)=CCC[C@]4(C)C3CC[C@@]21C (stereo not given in full) | -3.5% | 18.4µM* | i | -16.9 | i | ?
Cc1cc(OC(=O)CCNC(=O)OC(C)(C)C)c2c3c(c(=O)oc2c1)CCC3 | 23.1% | 20.9% | i | 14.0 | i | -12.5%
c1ccc(CCCN2CCN(CCOC(c3ccccc3)c3ccccc3)CC2)cc1 | 1.8% | 5.17µM* | ? | -8.7 | 10.3µM* | ?
N#Cc1cccc(NC(=O)CSc2nc3c(cc2C#N)N2CCC3CC2)c1 | · | · | ? | · | i | ·
CCOC(=O)[C@]12Cc3cc(OC)ccc3[C@H]1N(C(C)C)C(=O)c1cc(OC)ccc12 | · | · | 10.3µM* | · | 6.51µM* | ·
COC(=O)C1=C(c2ccc(F)cc2F)C[C@@H]2CC[C@H]1N2C(=O)N1CCC(O)(c2ccc(Cl)cc2)CC1 | -2.0% | 7.31µM* | ? | -7.1 | i | -1.5%
CCOC(=O)[C@]12Cc3ccsc3[C@H]1N(Cc1ccccc1)C(=O)c1ccccc12 | -0.2% | ? | ? | -2.3 | ? | ?
CCC(NC(=O)OC(C)(C)C)C(=O)Oc1cc(C)cc2oc(=O)c3c(c12)CCC3 (stereo not given) | 5.7% | 23.7% | i | 3.9 | 14.6µM* | 0.8%
Fc1ccc(C(OCCN2CCCC2)c2ccc(F)cc2)cc1 | -2.2% | ? | i | -11.8 | ? | -0.2%
CCOC(=O)C1(CCCc2ccccc2)CCN(C2CCCC2)CC1 | 2.3% | ? | ? | ? | i | 16.4µM*
Nc1c(C(=O)NCCN2CCOCC2)c2nc3ccccc3nc2n1Cc1ccccc1 | i | 14.6µM* | i | -16.6 | ? | 23.1µM*
Cc1cccnc1 | 0.5% | 17.6% | i | 29.2 | i | -55.9%
Nc1ccccc1C(=O)OCC(=O)N1CCc2ccccc21 | 97.4% | -0.2% | i | 1.8 | i | 0.6%
NC(Cc1ccc(O)cc1)C(=O)NN=Cc1ccc(N(CCCl)CCCl)cc1 (stereo not given) | 20.6% | 22.0% | i | -19.9 | i | ?
CCOC(=O)c1sc(/N=C/c2c(O)n(-c3cccc(C)c3)c(=O)[nH]c2=O)c(C#N)c1C | -0.7% | ? | i | -10.0 | 20.6µM* | 1.8%
COc1cc(C(=O)NN=Cc2ccc(N(CCCl)CCCl)cc2)cc(OC)c1OC | 201.8% | 16.4µM* | 16.4µM* | 0.0 | i | 18.4µM*
O=C(c1cc(C(=O)NCc2ccccc2)c(=O)n(Cc2ccccc2)c1)c1cc(Cl)ccc1O | -6.2% | ? | ? | 6.1 | 18.4µM* | 11.5%
O=C(Cc1ccc(S(=O)(=O)N2CCCC2)s1)N1CCN(c2ccc(F)cc2)CC1 | -3.6% | 13.2% | i | 14.0 | ? | ?
N#Cc1cc2c(nc1SCC(=O)Nc1cc(Cl)cc(Cl)c1)C1CCN2CC1 | 4.6% | 2.31µM* | i | -4.2 | 4.61µM* | 24.3%
